Experimental data taken from PubChem BioAssay AID1159580 (chemical genetic matrix, 2015).
“And” between values parts separate entries of the source, which are not always exact repeats. Identical values can stand only once. About 2,000 (36%) of roughly 5,500 compounds were called active. Inconclusive results (about 18%) are left out. Cut-off read from the data, not from the text of the source: active = normalized growth mostly below about 0.91 (no sharp cut-off); inconclusive = no clear call, values can overlap the other calls; inactive = mostly above about 0.92. Some of the results follow.

Assay: chemical genetic growth profiling, strain panel (AID 1159580);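 note: tested at 20 µM; growth read once vehicle control cultures reached saturation at 30 °C; 1 = growth at the plate median or of vehicle wells; lower values mean less growth of the strain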
Settings: S. cerevisiae deletion strains, growth OD

Measured: normalized growth

N[C@@H](Cc1ccc(O)c(O)c1)C(=O)O
inactive: locus YAL013W, strain DEP1, stronger effect = lower value 0.999 | locus YAL021C, strain ccr4, stronger effect = lower value 1 | locus YAL026C, strain drs2, stronger effect = lower value 0.989 | locus YAL030W, strain snc1, stronger effect = lower value 1 | locus YBL061C, strain skt5, stronger effect = lower value 1.01 | locus YBR009C, strain hhf1, stronger effect = lower value 0.982 | locus YBR021W, strain FUR4, stronger effect = lower value 1.14 | locus YBR023C, strain chs3, stronger effect = lower value 1 | locus YBR171W, strain sec66, stronger effect = lower value 0.997 | locus YBR229C, strain ROT2, stronger effect = lower value 1.01 | locus YBR231C, strain swc5, stronger effect = lower value 1 | locus YBR279W, strain paf1, stronger effect = lower value 1 | locus YCL011C, strain gbp2, stronger effect = lower value 1 | locus YCL016C, strain dcc1, stronger effect = lower value 0.997 | locus YCL029C, strain bik1, stronger effect = lower value 0.998 | locus YCL061C, strain MRC1, stronger effect = lower value 0.998 | locus YCL069W, strain vba3, stronger effect = lower value 1 | locus YCR088W, strain abp1, stronger effect = lower value 0.999 | locus YDL005C, strain med2, stronger effect = lower value 0.994 | locus YDL035C, strain GPR1, stronger effect = lower value 0.976 | locus YDL040C, strain nat1, stronger effect = lower value 0.998 | locus YDL074C, strain BRE1, stronger effect = lower value 0.969 | locus YDL101C, strain DUN1, stronger effect = lower value 0.993 | locus YDL134C, strain PPH21, stronger effect = lower value 0.997 | locus YDL185W, strain tfp1, stronger effect = lower value 0.955 | locus YDL192W, strain arf1, stronger effect = lower value 0.991 | locus YDR001C, strain nth1, stronger effect = lower value 1 | locus YDR069C, strain doa4, stronger effect = lower value 1 | locus YDR101C, strain arx1, stronger effect = lower value 1 | locus YDR137W, strain rgp1, stronger effect = lower value 1.01 | locus YDR150W, strain NUM1, stronger effect = lower value 0.947 | locus YDR159W, strain sac3, stronger effect = lower value 0.995 | locus YDR162C, strain NBP2, stronger effect = lower value 0.968 | locus YDR195W, strain ref2 0.962 | locus YDR297W, strain sur2, stronger effect = lower value 1.01 | locus YDR318W, strain mcm21, stronger effect = lower value 0.987 | locus YDR334W, strain swr1, stronger effect = lower value 1 | locus YDR335W, strain msn5, stronger effect = lower value 0.997 | locus YDR388W, stronger effect = lower value 1.01 | locus YDR392W, strain spt3, stronger effect = lower value 0.885 | locus YDR502C, strain sam2, stronger effect = lower value 0.999 | locus YEL003W, strain gim4, stronger effect = lower value 0.999 | locus YEL037C, strain rad23, stronger effect = lower value 1 | locus YEL061C, strain CIN8 (second series), stronger effect = lower value 0.999 | locus YEL061C, strain CIN8, stronger effect = lower value 0.998 | locus YER015W, strain faa2, stronger effect = lower value 1.01 | locus YER016W, strain bim1, stronger effect = lower value 0.995 | locus YER110C, stronger effect = lower value 0.993 | locus YER111C, strain swi4, stronger effect = lower value 0.995 | locus YER155C, strain BEM2 (second series), stronger effect = lower value 0.988 | locus YER155C, strain BEM2, stronger effect = lower value 1.02 | locus YER167W, strain BCK2, stronger effect = lower value 0.989 | locus YFR010W, strain ubp6, stronger effect = lower value 0.999 | locus YGL078C, strain dbp3, stronger effect = lower value 0.986 | locus YGL086W, strain mad1, stronger effect = lower value 0.98 | locus YGL167C, strain pmr1, stronger effect = lower value 0.994 | locus YGL173C, strain kem1, stronger effect = lower value 1 | locus YGL227W, strain vid30, stronger effect = lower value 0.986 | locus YGL240W, strain doc1, stronger effect = lower value 0.986 | locus YGL248W, strain PDE1, stronger effect = lower value 0.989 | locus YGL253W, strain hxk2, stronger effect = lower value 1 | locus YGR078C, strain PAC10, stronger effect = lower value 0.932 | locus YGR135W, strain pre9, stronger effect = lower value 0.996 | locus YGR229C, strain SMI1, stronger effect = lower value 0.928 | locus YGR252W, strain gcn5, stronger effect = lower value 1.03 | locus YHR013C, strain ard1, stronger effect = lower value 0.943 | locus YHR027C, strain rpn1, stronger effect = lower value 1.01 | locus YHR030C, strain SLT2, stronger effect = lower value 0.997 and 0.962 | locus YHR079C, strain IRE1 (second series), stronger effect = lower value 0.995 | locus YHR079C, strain IRE1, stronger effect = lower value 0.951 | locus YHR094C, strain hxt1, stronger effect = lower value 0.988 | locus YHR129C, strain ARP1, stronger effect = lower value 0.991 | locus YHR142W, strain chs7, stronger effect = lower value 1.01 | locus YHR200W, strain rpn10, stronger effect = lower value 0.992 | locus YIL066C, strain RNR3, stronger effect = lower value 0.928 | locus YIL073C, strain SPO22, stronger effect = lower value 0.866 | locus YIL125W, strain kgd1, stronger effect = lower value 0.984 | locus YIR030C, strain dcg1, stronger effect = lower value 1 | locus YJL092W, strain hpr5, stronger effect = lower value 0.991 | locus YJL095W, strain BCK1 (second series), stronger effect = lower value 1 | locus YJL095W, strain BCK1, stronger effect = lower value 1.01 and 0.968 | locus YJL115W, strain asf1, stronger effect = lower value 1 | locus YJL129C, strain trk1, stronger effect = lower value 1 | locus YJL134W, strain LCB3, stronger effect = lower value 0.99 | locus YJL154C, strain vps35, stronger effect = lower value 1 | locus YJL164C, strain tpk1, stronger effect = lower value 1 | locus YJL166W, strain qcr8, stronger effect = lower value 0.997 | locus YJL168C, strain set2, stronger effect = lower value 1.01 | locus YJL187C, strain SWE1 (second series), stronger effect = lower value 0.984 | locus YJL187C, strain SWE1, stronger effect = lower value 1 | locus YJR043C, strain POL32, stronger effect = lower value 0.996 | locus YJR066W, strain TOR1, stronger effect = lower value 0.928
